The list is not random: actives were taken first. Their share in the collection is about 3.5%.
mHTT-CaM PPI inh = inhibitors of human mutant huntingtin-calmodulin interaction; inhibition, % at 15 µM; AlphaScreen His-mHTT/GST-CaM binding, luminescence; 190,000 tested, 3.6% active; AID 1671202; P42858
Pf apPOL block = Pf-apPOL DNA polymerase inhibition; Recombinant Pf-apPOL, molecular beacon fluorescence, 1.5 h; inhibition, % at 10 µM; 210,000 tested, 0.25% active; AID 1794808
Of the large screens only hits and unclear results are named; the others gave an inactive call; ! = not confirmed by another sample. No stated cut-off is given here; in the data, active means inhibition above about 50%; inactive means the rest.

CC(=O)C1=C(C)NC(SCC(=O)c2ccc([N+](=O)[O-])cc2)=C(C#N)C1c1ccco1 (stereo unspecified)	mHTT-CaM PPI inh 69
COc1ccccc1C1Nc2ccc3ncccc3c2C2=C1C(=O)CCC2 (stereo unspecified)	none
Cc1ccccc1NCN1C(=O)S/C(=C\c2ccc(F)cc2)C1=O	none
CCOc1ccc(N(CC(=O)NCc2cccnc2)S(=O)(=O)c2ccc(SC)cc2)cc1	none
Cc1ccc2nc(NC(=O)C3CC(=O)N(CCc4c[nH]c5ccc(C)cc45)C3)sc2c1 (stereo unspecified)	mHTT-CaM PPI inh 88
O=S(=O)(NCCc1ccccc1Cl)c1cccc2nsnc12	none
COCCn1cc2c3c(cccc31)CN(C(=O)c1ccccc1Cl)CC2	none
CCS(=O)(=O)NCc1ccc(OC)cc1	none
Cc1ccnc(NC(c2cccc(C)n2)c2ccc3cccnc3c2O)c1 (stereo unspecified)	mHTT-CaM PPI inh 87.0
Cc1ccc(C2(O)NC(S)=C(C#N)C(c3ccc(F)cc3)C2[n+]2ccccc2)cc1 (stereo unspecified)	mHTT-CaM PPI inh 82
CCc1cc(C2CCCN2C(=O)Cn2nc(C(F)(F)F)cc2C)on1 (stereo unspecified)	none
Brc1ccc2c(c1)c1c3n2CCNC3CCC1 (stereo unspecified)	mHTT-CaM PPI inh 75
Oc1ccc(NCc2cccs2)cc1	mHTT-CaM PPI inh 64
Cc1ccnc(N2CCC(C(=O)N3CCN(c4cc(Cl)ccc4C)CC3)CC2)n1	mHTT-CaM PPI inh 88
COc1cc(CNc2cc(OC)c(OC)c(OC)c2)c([N+](=O)[O-])cc1OC	none
CCOc1ccc(NC(=O)c2c(NC(=O)CNCCN3CCOCC3)sc3c2CCC3)cc1	mHTT-CaM PPI inh 81
Cc1cc(O)c(C=Nc2ccc3oc(-c4cccnc4)nc3c2)cc1C	none
O=C(c1ccc(Cl)s1)N1CCC(CCOc2ccccc2)CC1	none
COCCC1CCN(C(=O)CN(C)C(=O)c2cccc(OC)c2)CC1	none
Cn1ccc2c(-c3cncc4ccccc34)cc3c(c21)C1CCC3O1 (stereo unspecified)	mHTT-CaM PPI inh 100.1
Cc1cc2c(c(=O)o1)C(c1cccs1)C(C#N)=C(N)O2 (stereo unspecified)	none (no result: Pf apPOL block)
Cn1cc2c(c1-c1ccccc1)c(=O)n(C)c(=O)n2C	none
Cc1cc(C)cc(-n2cc3c(c2-c2ccccc2)c(=O)n(C)c(=O)n3C)c1	Pf apPOL block 83
O=C(O)CC12CC3CC(C1)CC(c1ccccc1)(C3)C2	none
Cc1cccc(CNC(=O)c2nn(C)c3c2CN(C(=O)Cc2ccccc2)CC3)c1	mHTT-CaM PPI inh 63
COC(=O)c1ccc(NCc2cccs2)cc1	none
COc1ccc2c(c1)nc(SCC(=O)c1ccccc1)n2C	none
O=C1CSC(c2cccc(Br)c2)N1c1ccc(I)cc1 (stereo unspecified)	none
CCOc1ncccc1C(=O)Nc1ccc(Nc2ccccc2)cc1	mHTT-CaM PPI inh 85
O=c1cc(CO)oc(C(Nc2ncccn2)c2ccc(F)cc2)c1O (stereo unspecified)	none
O=C(Cc1csc(NC(=O)Nc2cccc(Cl)c2)n1)NCCCn1ccnc1	none
COc1cc(C(=O)Nc2cccc(NC(=O)c3ccccc3)c2)cc(OC)c1OC	mHTT-CaM PPI inh 52
CC1CCN(c2nn(CC(=O)Nc3cccc(Cl)c3)c(=O)c3ccccc23)CC1	none
Cc1[nH]nc2c1C(c1cccs1)C(C#N)=C(N)O2 (stereo unspecified)	none
CCCCS(=O)(=O)N1CCN(c2cc(-n3cccn3)ncn2)CC1	none
O=C(NCC(O)c1cccs1)Nc1cccs1 (stereo unspecified)	none
Brc1ccc(-c2nn3c(-c4ccccn4)nnc3s2)o1	mHTT-CaM PPI inh 85 (no result: Pf apPOL block)
CC(C)OCCCNC(=O)Cc1cn(C)c2ccccc12	none
Cc1cc(S(=O)(=O)c2ccc(Cl)cc2)c(C)c(S(=O)(=O)N2CCOCC2)c1	none
Cc1cccc(-n2cnc3cc(C(=O)N4CCc5ccccc54)ccc32)c1	mHTT-CaM PPI inh 67
CCSc1nnc(NC(=O)CSc2nc3[nH]ncc3c(=O)[nH]2)s1	none
Cc1[nH]c2ccccc2c1SCCNC(=O)COc1ccc(Cl)cc1Cl	mHTT-CaM PPI inh 93
Cc1ccccc1Cc1c(C)nc2c(C(=O)NC(C)C)cnn2c1C	mHTT-CaM PPI inh 71
CN(Cc1ccccc1)c1cc2c(c3c1ccn3C)C1CCC2C1 (stereo unspecified)	mHTT-CaM PPI inh 71
COc1cccc(C(=O)N2CCc3c(c(COCc4ccc(Cl)cc4)nn3C)C2)c1	none
CC1CCCN(C2CCN(C(=O)COc3ccc(Cl)cc3)CC2)C1 (stereo unspecified)	none
CC1CCN(Cc2oc(CO)cc(=O)c2O)CC1	none
O=C(O)CN(CC(=O)O)C(=O)OCc1ccc([N+](=O)[O-])cc1	none
